For 16 molecules, composite z-score and z-score results are on record in PubChem BioAssay.

Test [1] has as its system XIP peptide (Xip251-270) binding. Briefly: XIP fragment 251-270 binding compounds – biochemical, small-molecule microarray, fluorescence 635/667 nm, 0.1 µg/mL protein, primary screen (AID 1182). As to conditions: fluorescent protein binding, 635 nm, higher = more signal, called active from +8 up or from −8 down.
The next test relates to XIP peptide (Xip251-270). Briefly: compounds binding XIP fragment 251-270 – biochemical, small-molecule microarray, fluorescence 635/667 nm, 0.5 µg/mL protein, primary screen (AID 1183). As to conditions: fluorescence 635 nm, higher = more signal.
Test [2] is described as follows: blood-stage malaria parasite viability loss – strain 3D7, DAPI fluorescence, 100 nL, primary screen (AID 1184).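 Note: parasites grown inside human red blood cells in medium with human serum.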 The conditions noted are these: P. falciparum 3D7 growth, 3 d, higher = more signal.
Test [3] deals with Homeobox protein Hox-A13 (Mus musculus) (UniProt Q62424). As to the kind of experiment: disruptors of Hoxa13 oligonucleotide interaction – biochemical, fluorescence polarization, labeled oligonucleotide, primary screen (AID 1185). As to conditions: Hoxa13:DNA binding, 15 min, higher = more signal, called active from +8 up or from −8 down. Background: Fluorescence polarisation rises when a labelled molecule tumbles more slowly, as on binding a larger partner.
Chain of Homeobox protein Hox-A13 (Mus musculus) (Q62424 whole entry, looked up): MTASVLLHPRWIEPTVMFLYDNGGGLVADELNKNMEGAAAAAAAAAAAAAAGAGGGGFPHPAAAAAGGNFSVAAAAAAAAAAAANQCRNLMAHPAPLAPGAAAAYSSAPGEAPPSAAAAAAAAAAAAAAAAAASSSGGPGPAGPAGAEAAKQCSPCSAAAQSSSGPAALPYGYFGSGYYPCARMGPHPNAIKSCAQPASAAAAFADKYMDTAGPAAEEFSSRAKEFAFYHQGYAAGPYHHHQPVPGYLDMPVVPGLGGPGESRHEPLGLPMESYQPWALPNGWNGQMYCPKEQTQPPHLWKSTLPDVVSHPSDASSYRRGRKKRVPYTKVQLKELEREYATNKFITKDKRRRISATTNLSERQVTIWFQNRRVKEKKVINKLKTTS

Test [4] can be described thus: blockers of DNA damage checkpoint Chk1 activation – imaging, HeLa, hydroxyurea, phospho-Chk1 antibody, percent positive cells, primary screen (AID 1186). The conditions noted are these: hydroxyurea-induced phospho-Chk1 immunofluorescence imaging, higher = more signal.
Test [5] is described as follows: blockers of DNA damage checkpoint Chk1 activation – imaging, HeLa, hydroxyurea, phospho-Chk1 nuclear intensity, primary screen (AID 1187). The conditions noted are these: hydroxyurea-induced phospho-Chk1 immunofluorescence imaging, higher = more signal.

Calls of active or inactive are those of the source. Unless noted, the rule behind the calls is not given here.

For the molecule `COC(=O)[C@H]1N=C(c2ccc(OCCCO)cc2)O[C@H]1c1ccccc1CN=[N+]=[N-]`, the composite z-score in test [1] is 0.262 (inactive); in the test on XIP peptide (Xip251-270), 0.62. The z-score in test [2] was -1.79; in test [3] it was -1.53 (inactive); in test [4] it was 0.0721 (inactive); in test [5], 0.328 (inactive).
As to `COc1ccc(C(=O)Nc2ccc(CN3C(=O)[C@]4(O[C@H](CCn5cc([C@H](O)c6ccccc6)nn5)[C@@H]([Si](C)(C)c5ccc(OC)cc5)[C@@H]4C)c4ccccc43)cc2)cc1`, the composite z-score in test [1] was -0.211 (inactive); in the test on XIP peptide (Xip251-270) it was -0.0268. Moreover, the z-score is -2.7 in test [2], 0.564 (inactive) in test [3], 0.107 (inactive) in test [4] and 0.168 (inactive) in test [5].
Turning to `COCCOC(=O)N1C(=O)[C@@]2(c3ccccc31)[C@H](c1ccc(OCCO)cc1)N1[C@H](c3ccccc3)[C@H](c3ccccc3)OC(=O)[C@H]1[C@@H]2C(=O)NC[C@H](O)c1ccccc1`, the composite z-score in test [1] was 0.103 (inactive); with XIP peptide (Xip251-270), 0.808. In addition, the z-score is -1.64 in test [2], -4.23 (inactive) in test [3], 0.228 (inactive) in test [4] and 0.726 (inactive) in test [5].
With `CN(C)CCCNC(=O)[C@@]1(Cc2ccccc2I)c2ccccc2C(=O)N(Cc2ccccc2Cl)[C@H]1c1ccc(CO)cc1`, the composite z-score in test [1] is 0.191 (inactive); in the test with XIP peptide (Xip251-270), 0.774. The z-score in test [2] was -2.21; in test [3], -0.316 (inactive); in test [4] it was -0.022 (inactive); in test [5] it was -0.461 (inactive).
For `CCCC=C(CCC)[C@@H](NC(=O)Cc1ccccc1)c1ccc(C(=O)OC)cc1`, the values for the composite z-score (in test [1]; in the test on XIP peptide (Xip251-270)) were 0.349 (inactive) and 0.34, respectively. Besides, the z-score is -0.958 in test [2], -1.93 (inactive) in test [3], 0.374 (inactive) in test [4] and -0.309 (inactive) in test [5].
On to `COCCOC(=O)N1C(=O)[C@@]2(c3cc(C#Cc4ccc(OC)cc4)ccc31)[C@H](C(N)=O)[C@H]1C(=O)O[C@H](c3ccccc3)[C@H](c3ccccc3)N1[C@@H]2c1ccc(OCCO)cc1`, for which the composite z-score in test [1] is 0.283 (inactive); in the test on XIP peptide (Xip251-270), 0.721. Also, the z-score in test [2] was -2.35; in test [3], -1.11 (inactive); in test [4], 0.0311 (inactive); in test [5], 0.239 (inactive).
Regarding `CN(C)CCCCCCNC(=O)[C@@H]1C[C@@H]2C(=O)NCC(=O)N2[C@@H]1c1ccc(O)cc1`, the composite z-score in test [1] is 1.82 (inactive); with XIP peptide (Xip251-270), 0.935. Besides, the z-score is -0.107 in test [2], -1.63 (inactive) in test [3], -0.425 (inactive) in test [4] and -0.297 (inactive) in test [5].
On to `COc1ccc(C#Cc2ccc3c(c2)[C@]2(C(=O)N3)[C@H](C(=O)O)[C@H]3C(=O)O[C@H](c4ccccc4)[C@H](c4ccccc4)N3[C@@H]2c2ccc(OCCO)cc2)cc1`, for which the composite z-score in test [1] is 2.6 (inactive); with XIP peptide (Xip251-270), 0.701. Moreover, the z-score in test [2] was -1.78; in test [3] it was -5.22 (inactive); in test [4], 0.573 (inactive); in test [5] it was 0.862 (inactive).
As to `CCN(CC)c1ccc(N2CC=CC34O[C@@H]5/C=C\CCCOC(=O)C5[C@H]3C(=O)N(CCCCCCO)[C@@H]4C2=O)cc1` (stereo partly specified), the figures for the composite z-score (in test [1]; in the test with XIP peptide (Xip251-270)) were 1.51 (inactive) and 0.897, respectively. Also, the z-score was -0.789 in test [2], -5.09 (inactive) in test [3], -0.0771 (inactive) in test [4] and 1.02 (inactive) in test [5].
As for `COc1ccccc1CN1C(=O)c2ccccc2[C@@]2(Cc3ccccc3N(C3CC3)C2=O)[C@@H]1c1ccc(CO)cc1`, the composite z-score in test [1] was -0.0699 (inactive); in the test on XIP peptide (Xip251-270), 0.53. Moreover, the z-score in test [2] is 0.35; in test [3] it was -2.14 (inactive); in test [4], 0.315 (inactive); in test [5], 0.491 (inactive).
As to `C=CCNC(=O)[C@H]1[C@@H]2C(=O)O[C@@H](c3ccccc3)[C@@H](c3ccccc3)N2[C@@H](c2ccc(OCCO)cc2)[C@]12C(=O)N(C(=O)OCCOC)c1ccc(C#CC3=CCCCC3)cc12`, the results for the composite z-score (in test [1]; in the test with XIP peptide (Xip251-270)) were 0.377 (inactive) and 0.799, respectively. Besides, the z-score in test [2] was -2.22; in test [3], 2.62 (inactive); in test [4], -0.142 (inactive); in test [5] it was -0.108 (inactive).
In the case of `O=C1O[C@H](c2ccccc2)[C@H](c2ccccc2)N2[C@H]1[C@@H](C(=O)N1CCN(c3ncccn3)CC1)[C@]1(C(=O)Nc3ccc(C#CCCO)cc31)[C@H]2c1ccc(OCCO)cc1`, the composite z-score was 0.756 (inactive) in test [1] and 0.853 in the test on XIP peptide (Xip251-270). Besides, the z-score in test [2] is -1.9; in test [3], -0.587 (inactive); in test [4], 0.177 (inactive); in test [5] it was 0.923 (inactive).
Consider `CC1=C2[C@@H](CCc3ccccc3)OB(O)C[C@@H]2[C@@H]2C(=O)C=CC(=O)[C@@H]2C1`, for which the composite z-score in test [1] was -0.387 (inactive); with XIP peptide (Xip251-270), 0.403. Further, the z-score was -1.15 in test [2], -6.24 (inactive) in test [3], 1.15 (inactive) in test [4] and 1.1 (inactive) in test [5].
As for `COC(=O)[C@@]1(Cc2ccccc2)[C@H]2c3cc(C(=O)N(C)C)n(Cc4ccccn4)c3C[C@H]2CN1C(=O)c1ccccc1`, the composite z-score is 1.08 (inactive) in test [1] and 0.595 with XIP peptide (Xip251-270). Also, the z-score in test [2] is -0.847; in test [3], -4.92 (inactive); in test [4] it was 0.545 (inactive); in test [5] it was 0.295 (inactive).
In the case of `C#CCNS(=O)(=O)N(C)C`, the composite z-score in test [1] is 0.153 (inactive); in the test with XIP peptide (Xip251-270), 0.0198. Also, the z-score in test [2] is -0.265; in test [3], -0.146 (inactive); in test [4], -0.271 (inactive); in test [5], 0.0602 (inactive).
Consider `COCCCNC(=O)[C@@]1(Cc2ccccc2CN=[N+]=[N-])N=C(c2ccc(OCCCO)cc2)O[C@H]1c1ccccc1N=[N+]=[N-]`, for which the values for the composite z-score (in test [1]; in the test with XIP peptide (Xip251-270)) were 0.167 (inactive) and 0.668, respectively. Besides, the z-score in test [2] was -2.22; in test [3], -2.62 (inactive); in test [4], -0.498 (inactive); in test [5] it was -0.475 (inactive).
